# Data: PubChem BioAssay (NCI)
# “And” between values parts separate entries of the source, which are not always exact repeats. Equal entries are not always repeated. About 83,000 compounds went through this panel and 20% of them were active in at least one assay; those are over-represented in the sample as a whole.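 Compound tested at a single concentration for 48 hours in 96-well plates; a percent growth value below 10 was scored as active.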 A number with no mark means an inactive call. The source made the active and inactive calls.
# Experiments:
# Assay in all cases: NCI-60 one-dose screen, 48 h (100 = growth as untreated, 0 = no growth, -100 = all killed)
# Conditions in all cases: 10 µM
# NCI-H23 lung = tested on: NCI-H23 lung
# NCI-H226 lung = tested on: NCI-H226 lung
# NCI-H322M lung = tested on: NCI-H322M lung
# HOP-62 NSCLC = tested on: HOP-62 NSCLC
# NCI-H460 lung = tested on: NCI-H460 lung
# HOP-92 NSCLC = tested on: HOP-92 NSCLC
# COLO 205 colon = tested on: COLO 205 colon
# NCI-H522 lung = tested on: NCI-H522 lung
# A549/ATCC NSCLC = tested on: A549/ATCC NSCLC
# 786-0 renal = tested on: 786-0 renal
SMILES,growth (NCI-H23 lung),growth (NCI-H226 lung),growth (NCI-H322M lung),growth (HOP-62 NSCLC),growth (NCI-H460 lung),growth (HOP-92 NSCLC),growth (COLO 205 colon),growth (NCI-H522 lung),growth (A549/ATCC NSCLC),growth (786-0 renal)
O=[P+](O)c1ccccc1,107%,107%,149%,93.9%,106%,101%,112%,–,–,–
O=[N+]([O-])/C=C/c1ccc(Cl)cc1[N+](=O)[O-],65.6%,89.5%,96.6%,62.9%,58.4%,92.3%,–,42.9%,85.4%,28.3%
O=[N+]([O-])c1ccc(N(CCO)CCO)c2c1no[n+]2[O-],10.1%,0.462% (active),-16% (active),-34.1% (active),-26.2% (active),-35.5% (active),–,-62% (active),4% (active),-31.5% (active)
Cc1cc([N+](=O)[O-])c2ccccc2[n+]1[O-],-25.5% (active) and -33.7% (active),-4.63% (active) and -12.9% (active),-15.3% (active) and -45.7% (active),-20.4% (active) and -36.8% (active),-26.5% (active) and -38.4% (active),-8.69% (active) and -36.2% (active),-63.1% (active) and -95.1% (active),–,-23.4% (active) and -36.1% (active),-31.9% (active) and -30.8% (active)
O=C(CCl)Nc1ccc(Cl)cc1,28.4%,50.7%,78.3%,75.1%,99.8%,57.8%,–,-96.3% (active),85.1%,44.7%
COS(=O)(=O)c1ccccc1,98.5%,107%,106%,102%,112%,105%,113%,111%,105%,115%
COC12c3c(C)cc(O)c4c(=O)occ(c34)C(=O)C1C13COC(=O)c4c(O)cc(C)c(c41)C(=O)C2C3OC(C)=O (configuration not stated),99.7%,100%,95.4%,82.3%,97.9%,-9.88% (active),–,–,–,95.7%
CC(=O)[O][Hg][c]1c(C)c(C)cc(C)c1C,-45.3% (active),-5.8% (active),3.3% (active),-82.6% (active),-16.7% (active),–,–,-96.4% (active),91.5%,19%
CC(Cc1ccc2c(c1)OCO2)NN (configuration not stated),90.5%,87.1%,99.5%,73.9%,105%,76.6%,–,84%,82.8%,88.2%
O=C1C(=O)c2ccccc2-c2ccccc21,-54.3% (active),-88.3% (active),101%,-70% (active),3.18% (active),-87.7% (active),–,–,–,-88.2% (active)
CS(=N)(=O)CCC(N)C(=O)O (configuration not stated),95.2%,101%,108%,98.3%,112%,106%,122%,96.9%,97.8%,102%
CC12OOC(c3ccccc31)c1c2ccc2ccccc12 (configuration not stated),32.7%,86.7%,76.8%,73.3%,-63.2% (active),-61.9% (active),-65.4% (active),–,–,66.1%
O=C1C=Cc2ccccc2C1=O,73.5%,100%,100%,73%,78.7%,93.7%,117%,–,97.9%,110%
O=C(CBr)Nc1ccccc1,93.1%,98.4%,97.9%,109%,107%,101%,–,-84% (active),98.5%,102%
C[C@]12CC[C@H]3[C@@H](CCC4=CC(=O)CC[C@@H]43)[C@@H]1CC[C@@H]2OC(=O)N(CCCl)N=O,55.7%,55.8%,45.6%,44.8%,-37.9% (active),-11% (active),58.8%,–,–,17.9%
COc1ccc2c(ccc3oc([N+](=O)[O-])cc32)c1,-9.56% (active),-4.88% (active),-10.7% (active),-4.6% (active),-3.44% (active),10.8%,-76.3% (active),–,–,-2.34% (active)
COC1CC2C=C(C)/C=C/C=C/C(=O)NC(c3ccccc3)C/C=C/CCC(O)CC(=O)C2=C1O (configuration not stated),-73.5% (active),-61.6% (active),-92.8% (active),-91.6% (active),-73.3% (active),-86.6% (active),–,–,–,-94.3% (active)
Cc1ccc(C(=O)C2C(c3ccccc3)N2C2CCCCC2)cc1 (configuration not stated),102% and 88.4%,100% and 94.7%,107%,112% and 101%,98.6% and 92%,78.1%,–,–,–,101% and 97.6%
COc1ccc(/C=C\[N+](=O)[O-])cc1OC,83.9% and 65.5%,101% and 77.5%,129% and 90.2%,107% and 88%,45.6% and 63.3%,92.8% and 82.3%,76.5% and 64.5%,–,67.9% and 68.7%,96.4% and 47.9%
COC(C(=O)C(O)C(C)O)C1Cc2cc3cc(OC4CC(OC(C)=O)C(OC5CC(O)C(OC)C(C)O5)C(C)O4)cc(O)c3c(O)c2C(=O)C1OC1CC(OC2CC(OC3CC(C)(O)C(OC(=O)C(C)C)C(C)O3)C(O)C(C)O2)C(O)C(C)O1 (configuration not stated),8.85% (active),-12.6% (active),7.22% (active),-5.14% (active),-10.2% (active),-16.5% (active),–,–,–,0.268% (active)
ClCc1ccc2ccccc2n1,85.2%,78.2%,100%,59.4%,110%,79.8%,–,–,102%,103%
O=C1CCC(=O)N1SC(Cl)(Cl)Cl,108%,101%,106%,113%,108%,105%,–,–,–,106%
CC(C)c1cc([N+](=O)[O-])cc([N+](=O)[O-])c1O,102%,102%,112%,98.5%,105%,75.1%,–,103%,–,101%
CN(CCCl)c1ccc(/C=C/C2=[N+](C)c3ccccc3C2(C)C)cc1,9.42% (active),46.6%,46.7%,41.1%,17.7%,31.1%,-7.09% (active),30.4%,–,57.6%
C#CC1(O)CCC(C(C)(C)C)CC1 (configuration not stated),105%,111%,110%,115%,112%,87.9%,–,–,94.2%,107%
NC(=O)c1cc([N+](=O)[O-])c(Cl)c([N+](=O)[O-])c1,88.6%,102%,109%,105%,107%,14.1%,–,-4.01% (active),–,91.2%
CC[C@@H](C)[C@@H]1NC(=O)C(NC(=O)C(CC(C)C)N(C)C(=O)C2CCCN2C(=O)C(C)O)C(C)OC(=O)C(Cc2ccc(OC)cc2)N(C)C(=O)C2CCCN2C(=O)C(CC(C)C)NC(=O)C(C)C(=O)C(C(C)C)OC(=O)C[C@H]1O (some centres not stated),-46.2% (active),-58.9% (active),-16.5% (active),-42.9% (active),-49.7% (active),-41.9% (active),-69.5% (active),–,–,-37.9% (active)
